About 79,000 compounds went through this panel and 15% of them were active in at least one assay; those are over-represented in the sample as a whole. Rule as the data show it: active = growth inhibition above about 70%; inactive = the rest.
Legend:
[1] = NCI Yeast Anticancer Drug Screen. Data for the rad50 strain (AID 155);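 also: 0% = growth of vehicle-only cultures of the same strain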; conditions: S. cerevisiae rad50 strain growth inhibition; at 50.0 µM; active compounds read high
In short: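 Relative growth inhibition (compound vs vehicle) was measured in yeast with a defined repair-gene alteration.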

[2] = NCI Yeast Anticancer Drug Screen. Data for the mec2-1 strain (AID 157); conditions: S. cerevisiae mec2-1 strain, at 50.0 µM, active compounds read high
In short: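 Vehicle-treated cultures served as reference for growth inhibition of compound-exposed mec2-1 yeast.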

[3] = NCI Yeast Anticancer Drug Screen. Data for the sgs1 mgt1 strain (AID 161);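 also: 0% = growth of cultures given vehicle only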; conditions: S. cerevisiae sgs1 mgt1 strain, at 50.0 µM, active compounds read high
In short: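 Read-out: growth inhibition vs vehicle controls. Cells: mutant yeast strain deficient in DNA damage repair.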

[4] = NCI Yeast Anticancer Drug Screen. Data for the cln2 rad14 strain (AID 165);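 also: 0% = growth equal to vehicle treated cultures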; conditions: S. cerevisiae cln2 rad14 strain, at 50.0 µM, active compounds read high
In short: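 Each compound was tested on cln2 rad14 yeast. Inhibition of growth was calculated against vehicle-exposed controls.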

[5] = NCI Yeast Anticancer Drug Screen. Data for the bub3 strain (AID 167); conditions: S. cerevisiae bub3 mutant strain, at 50.0 µM, active compounds read high
In short: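 Screening used yeast with an engineered genetic alteration affecting cell cycle control. Compound-exposed cultures were compared with vehicle cultures, and reduced growth was taken as inhibition.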

[6] = NCI Yeast Anticancer Drug Screen. Data for the mlh1 rad18 strain (AID 175); conditions: S. cerevisiae mlh1 rad18 strain growth inhibition; at 50.0 µM; active compounds read high
In short: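 Vehicle-treated cultures served as the reference for growth inhibition in a yeast strain carrying DNA damage repair alterations exposed to each compound.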

Measured: growth inhibition

Cc1cc(C)c(/C=C\C(=O)c2ccccc2)c(C)c1
inactive: [1] 9.75% | [2] -7.65% | [3] -4.3% | [4] -37.9% | [5] 6.15% | [6] -15.5%

CCSc1ncnc2nc[nH]c12
inactive: [1] 9% | [2] -8.8% | [3] 4.4% | [4] -18.4% | [5] -9.55% | [6] 8.4%

O=C1c2ccccc2C(=O)c2c(Cl)ccc(O)c21
inactive: [1] 3.15% | [2] 11.2% | [3] 3.8% | [4] 0.1% | [5] 30.4% | [6] 19.9%

CC1(C)OC(=O)C(C)(C)OC1=O
inactive: [1] -11.7% | [2] -5% | [3] 7.05% | [4] 12.3% | [5] 8.4% | [6] -3.15%

Cc1nn(C(=O)c2ccncc2)c2c1C(c1ccccc1)SC(N)=N2 (stereo not given)
inactive: [1] -2.9% | [2] -20.1% | [3] 18.9% | [4] 9.55% | [5] 15.1% | [6] 2.35%

COC(=O)CC(NC(=O)OCc1ccccc1)C(=O)NC(COC(C)=O)C(=O)NCC(=O)OCc1ccccc1 (stereo not given)
inactive: [1] 28.4% | [2] 10.4% | [3] 10.3% | [4] 15.6% | [5] 3.2% | [6] 16.4%

Cc1cc(N=Nc2c(O)c3ccccc3[nH]c2=O)ccc1N=Nc1ccc(C(=O)O)cc1
inactive: [1] 1.65% | [2] -9.15% | [3] 3.5% | [4] 1.1% | [5] -14.1% | [6] -8.05%

O=C1C(Cl)=C(Nc2ccc([N+](=O)[O-])cc2)C(=O)c2ccccc21
inactive: [1] 6.6% | [2] 2.55% | [3] 4.6% | [4] -40% | [5] -0.7% | [6] 5.5%

CCC1(C)OC(C)CC(C)(C)O1 (stereo not given)
inactive: [1] 0.65% | [2] -22.9% | [3] -25.4% | [4] -0.25% | [5] -12.6% | [6] 0%

Cc1nc(/N=C(\N)Nc2ccc(Cl)c(Cl)c2)[nH]c(=O)c1Cc1ccccc1
inactive: [1] 2.3% | [2] 1.65% | [3] -10.1% | [4] -6.75% | [5] -5.05% | [6] 3.65%

Cc1cc(C(=O)C(C(c2ccccc2)N2CCOCC2)N2CCOCC2)ccc1Cl (stereo not given)
inactive: [1] 4.6% | [2] 7.15% | [3] 12.8% | [4] -1.35% | [5] 10.8% | [6] 26.9%

OC(Cc1ccccn1)c1ccccc1 (stereo not given)
inactive: [1] 33.4% | [2] 13.1% | [3] 21.4% | [4] 22.6% | [5] 9.35% | [6] 32.1%

CCCCCCCCCCCc1noc2c1C(=O)C(O)CC2 (stereo not given)
inactive: [1] 36.5% | [2] -3.05% | [3] -1.05% | [4] 40.4% | [5] -69% | [6] 5.25%

COc1cc(OC)c(NC2=CC(c3ccc(Cl)cc3)OC2=O)cc1Cl (stereo not given)
inactive: [1] 27.3% | [2] 1.85% | [3] 12.8% | [4] -3.6% | [5] 1.4% | [6] 17.8%

CC(=O)N(c1c(N)[nH]c(=O)n(C)c1=O)C1OC(CO)C(O)C(O)C1O (stereo not given)
inactive: [1] -1.65% | [2] 2.8% | [3] 19.1% | [4] -5% | [5] 4.3% | [6] 12.4%

COc1cc(/C=C/C(=O)OCC23CC[C@@]4(C(=O)O)CCC(C)[C@H](C)C4C2=CCC2[C@@]4(C)CC[C@H](O)C(C)(C)C4CC[C@]23C)ccc1O (stereo not given in full)
inactive: [1] 20.2% | [2] 9.95% | [3] 26.6% | [4] 4.85% | [5] -1.6% | [6] 6.9%

COc1ccc(S(=O)(=O)N/N=C/c2cccc([N+](=O)[O-])c2O)cc1
inactive: [1] 9.3% | [2] -3.7% | [3] 19.7% | [4] 2% | [5] 12% | [6] 32.6%

CCOP(=O)(Cc1c(C)cc(Br)c2ccccc12)OCC
inactive: [1] -2.85% | [2] -13.8% | [3] -0.95% | [4] -32.2% | [5] 5.45% | [6] -9.35%

Cc1ccc(Cc2cc(=O)[nH]c(=S)[nH]2)cc1
inactive: [1] -1.05% | [2] 4.05% | [3] -6.15% | [4] -26.9% | [5] -11.6% | [6] -3.35%

CCCCCCCCCCCCCCCCC(CCCCCCCCCCCCCCCC)c1ccccc1
inactive: [1] 35.2% | [2] -0.65% | [3] 13.4% | [4] -18.1% | [5] 4.05% | [6] 18.6%
